Data taken from the supplement of paper PMC11732987, “Enantioselective OTUD7B fragment discovery through chemoproteomics screening and high-throughput optimisation” (Communications Chemistry, 2025).

What was measured:
Assay in all cases: log2 ratio of Biotin-Ahx-Ub-VS probe labelling (fragment/DMSO); higher = less target engagement (more negative = stronger competition), active = hit call of the paper (q ≤ 0.05, log2 ratio ≤ -1)
Conditions in all cases: compound concentration: 200 uM; treatment time: 3 h
ALG13 = biological target: T1, ALG13 (UniProt Q9NP73)
T1 sequence (whole entry): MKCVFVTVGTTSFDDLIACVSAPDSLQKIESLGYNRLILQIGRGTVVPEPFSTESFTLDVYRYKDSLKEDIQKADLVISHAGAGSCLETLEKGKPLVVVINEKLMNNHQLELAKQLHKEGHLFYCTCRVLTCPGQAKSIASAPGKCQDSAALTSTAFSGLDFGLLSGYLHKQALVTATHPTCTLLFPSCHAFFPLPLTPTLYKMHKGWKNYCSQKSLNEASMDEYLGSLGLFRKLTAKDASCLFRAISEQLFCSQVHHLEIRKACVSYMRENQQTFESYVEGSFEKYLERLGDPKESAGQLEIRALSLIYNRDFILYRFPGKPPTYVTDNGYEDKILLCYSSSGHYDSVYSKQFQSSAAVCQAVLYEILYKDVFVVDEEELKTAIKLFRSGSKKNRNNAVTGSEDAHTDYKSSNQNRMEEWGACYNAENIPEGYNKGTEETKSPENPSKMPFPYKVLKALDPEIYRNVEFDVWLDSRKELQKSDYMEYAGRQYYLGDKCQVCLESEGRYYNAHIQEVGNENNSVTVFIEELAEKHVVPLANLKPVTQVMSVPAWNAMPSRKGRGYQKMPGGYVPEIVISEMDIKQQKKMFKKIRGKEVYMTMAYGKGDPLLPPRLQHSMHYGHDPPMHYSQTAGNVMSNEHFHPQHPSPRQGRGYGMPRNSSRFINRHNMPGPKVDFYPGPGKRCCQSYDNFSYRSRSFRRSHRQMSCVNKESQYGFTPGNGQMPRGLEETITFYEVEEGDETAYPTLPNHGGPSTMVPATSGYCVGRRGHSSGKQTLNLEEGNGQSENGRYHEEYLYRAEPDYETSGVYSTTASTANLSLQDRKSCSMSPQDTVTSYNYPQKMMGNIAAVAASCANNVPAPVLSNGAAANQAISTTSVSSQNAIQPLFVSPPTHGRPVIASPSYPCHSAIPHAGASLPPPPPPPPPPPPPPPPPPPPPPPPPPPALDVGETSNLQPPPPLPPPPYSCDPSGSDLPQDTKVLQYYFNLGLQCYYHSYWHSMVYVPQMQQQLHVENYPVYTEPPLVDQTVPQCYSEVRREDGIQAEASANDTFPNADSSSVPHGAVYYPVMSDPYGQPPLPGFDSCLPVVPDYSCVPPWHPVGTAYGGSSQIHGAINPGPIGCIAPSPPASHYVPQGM
Outline: (§1)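 In triplicate, 495 µg of HEK293T lysate per sample was incubated with fragment at 200 µM or vehicle for 3 h. Biotin-Ahx-Ub-VS was then added to 0.5 µM final for 1 h, and labelled DUBs were captured with NeutrAvidin, digested with LysC and trypsin, and measured by diaPASEF LC-MS/MS. Data are average log2 fragment/vehicle ratios by unpaired t-test from global-median-normalised Spectronaut label-free quantities, restricted to proteins with ≥2 unique peptides.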

ATXN3 = ATXN3 (UniProt P54252)
Outline: as §1

BAP1 = biological target: T2, BAP1 (UniProt Q92560)
T2 sequence (whole entry): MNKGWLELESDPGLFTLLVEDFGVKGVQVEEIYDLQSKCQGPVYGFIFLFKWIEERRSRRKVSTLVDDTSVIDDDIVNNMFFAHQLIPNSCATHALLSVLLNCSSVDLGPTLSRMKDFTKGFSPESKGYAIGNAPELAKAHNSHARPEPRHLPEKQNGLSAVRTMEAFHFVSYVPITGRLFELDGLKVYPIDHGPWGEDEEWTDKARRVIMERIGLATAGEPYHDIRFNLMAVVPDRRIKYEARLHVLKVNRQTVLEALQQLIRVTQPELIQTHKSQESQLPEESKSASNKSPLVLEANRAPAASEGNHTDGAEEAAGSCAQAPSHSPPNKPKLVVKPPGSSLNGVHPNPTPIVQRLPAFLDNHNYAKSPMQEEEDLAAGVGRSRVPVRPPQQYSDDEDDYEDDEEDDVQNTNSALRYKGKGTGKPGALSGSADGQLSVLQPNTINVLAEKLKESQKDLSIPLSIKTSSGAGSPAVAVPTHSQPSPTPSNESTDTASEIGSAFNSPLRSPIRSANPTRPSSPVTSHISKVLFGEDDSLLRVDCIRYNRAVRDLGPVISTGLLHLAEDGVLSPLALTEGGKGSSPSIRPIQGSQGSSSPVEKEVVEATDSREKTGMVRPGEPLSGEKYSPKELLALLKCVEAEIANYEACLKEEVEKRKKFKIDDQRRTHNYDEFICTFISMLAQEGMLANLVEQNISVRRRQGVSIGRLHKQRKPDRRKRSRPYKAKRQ
Outline: as §1

EIF3F = EIF3F (UniProt O00303)
Outline: as §1

EIF3H = EIF3H (UniProt O15372)
Outline: as §1

FAM105A = biological target: T3, FAM105A (UniProt Q9NUU6)
T3 sequence (whole entry): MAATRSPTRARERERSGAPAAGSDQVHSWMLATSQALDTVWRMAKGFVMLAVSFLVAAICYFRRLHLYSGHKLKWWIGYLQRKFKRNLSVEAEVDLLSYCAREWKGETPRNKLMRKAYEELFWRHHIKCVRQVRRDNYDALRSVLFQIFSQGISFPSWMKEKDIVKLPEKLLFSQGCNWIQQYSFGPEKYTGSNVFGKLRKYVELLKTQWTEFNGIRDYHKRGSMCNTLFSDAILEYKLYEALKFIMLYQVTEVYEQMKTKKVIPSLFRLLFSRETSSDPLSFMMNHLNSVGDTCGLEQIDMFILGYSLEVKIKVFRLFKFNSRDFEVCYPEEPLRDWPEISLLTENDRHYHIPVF
Outline: as §1

OTUB1 = OTUB1 (UniProt Q96FW1)
Outline: as §1

OTUD4 = biological target: T4, OTUD4 (UniProt Q01804)
T4 sequence (whole entry): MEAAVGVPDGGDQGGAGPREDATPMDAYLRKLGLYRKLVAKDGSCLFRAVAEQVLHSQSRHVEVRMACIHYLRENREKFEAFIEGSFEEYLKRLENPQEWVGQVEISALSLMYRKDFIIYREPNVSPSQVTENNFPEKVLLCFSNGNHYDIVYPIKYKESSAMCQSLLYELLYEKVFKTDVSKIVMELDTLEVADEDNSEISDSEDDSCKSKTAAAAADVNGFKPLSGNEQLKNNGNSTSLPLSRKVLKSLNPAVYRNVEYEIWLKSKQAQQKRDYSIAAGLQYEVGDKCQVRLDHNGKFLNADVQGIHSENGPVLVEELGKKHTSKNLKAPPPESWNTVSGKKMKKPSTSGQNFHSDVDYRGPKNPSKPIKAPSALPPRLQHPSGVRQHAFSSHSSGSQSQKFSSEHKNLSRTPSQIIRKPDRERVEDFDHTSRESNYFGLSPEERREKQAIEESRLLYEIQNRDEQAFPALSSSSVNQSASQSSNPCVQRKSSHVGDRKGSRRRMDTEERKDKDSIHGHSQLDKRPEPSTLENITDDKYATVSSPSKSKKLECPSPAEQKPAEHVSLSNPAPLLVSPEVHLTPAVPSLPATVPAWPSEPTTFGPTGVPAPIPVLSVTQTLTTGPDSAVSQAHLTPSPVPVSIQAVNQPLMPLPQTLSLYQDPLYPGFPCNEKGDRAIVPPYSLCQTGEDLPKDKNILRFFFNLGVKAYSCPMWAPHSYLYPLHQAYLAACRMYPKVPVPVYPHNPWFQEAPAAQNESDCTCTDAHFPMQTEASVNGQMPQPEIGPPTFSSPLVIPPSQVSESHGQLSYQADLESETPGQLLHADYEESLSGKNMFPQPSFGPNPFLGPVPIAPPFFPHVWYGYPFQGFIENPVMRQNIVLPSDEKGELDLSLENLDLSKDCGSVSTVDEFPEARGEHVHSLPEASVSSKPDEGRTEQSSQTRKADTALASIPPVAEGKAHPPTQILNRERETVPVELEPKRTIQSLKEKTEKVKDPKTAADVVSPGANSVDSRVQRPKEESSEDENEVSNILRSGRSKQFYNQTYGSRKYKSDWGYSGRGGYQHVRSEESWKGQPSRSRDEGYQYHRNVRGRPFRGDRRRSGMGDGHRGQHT
Outline: as §1

OTUD5 = biological target: T5, OTUD5 (UniProt Q96G74)
T5 sequence (whole entry): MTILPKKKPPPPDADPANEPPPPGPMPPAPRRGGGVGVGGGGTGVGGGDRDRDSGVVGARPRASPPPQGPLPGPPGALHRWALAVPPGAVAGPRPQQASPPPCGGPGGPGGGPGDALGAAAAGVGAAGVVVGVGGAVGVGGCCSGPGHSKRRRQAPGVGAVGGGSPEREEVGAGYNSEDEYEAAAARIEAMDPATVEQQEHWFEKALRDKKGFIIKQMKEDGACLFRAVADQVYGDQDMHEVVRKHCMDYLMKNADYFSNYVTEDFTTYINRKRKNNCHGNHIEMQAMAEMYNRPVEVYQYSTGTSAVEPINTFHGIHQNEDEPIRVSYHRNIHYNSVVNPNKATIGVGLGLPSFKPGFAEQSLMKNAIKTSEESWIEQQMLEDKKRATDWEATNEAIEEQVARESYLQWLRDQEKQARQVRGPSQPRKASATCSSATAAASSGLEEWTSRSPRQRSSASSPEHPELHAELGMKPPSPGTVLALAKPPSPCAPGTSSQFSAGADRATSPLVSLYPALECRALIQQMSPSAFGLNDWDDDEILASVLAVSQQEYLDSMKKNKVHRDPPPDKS
Outline: as §1

Measured: log2 ratio of Biotin-Ahx-Ub-VS probe labelling

Sequence of OTUB1 (Q96FW1 whole entry): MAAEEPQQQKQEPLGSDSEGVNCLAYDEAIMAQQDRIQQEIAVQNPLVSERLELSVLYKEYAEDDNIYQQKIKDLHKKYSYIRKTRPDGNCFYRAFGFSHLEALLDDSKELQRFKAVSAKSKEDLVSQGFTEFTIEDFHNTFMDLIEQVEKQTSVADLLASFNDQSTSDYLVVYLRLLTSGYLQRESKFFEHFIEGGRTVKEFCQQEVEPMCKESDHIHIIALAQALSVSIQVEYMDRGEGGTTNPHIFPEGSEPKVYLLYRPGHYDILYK
Sequence of ATXN3 (P54252 whole entry): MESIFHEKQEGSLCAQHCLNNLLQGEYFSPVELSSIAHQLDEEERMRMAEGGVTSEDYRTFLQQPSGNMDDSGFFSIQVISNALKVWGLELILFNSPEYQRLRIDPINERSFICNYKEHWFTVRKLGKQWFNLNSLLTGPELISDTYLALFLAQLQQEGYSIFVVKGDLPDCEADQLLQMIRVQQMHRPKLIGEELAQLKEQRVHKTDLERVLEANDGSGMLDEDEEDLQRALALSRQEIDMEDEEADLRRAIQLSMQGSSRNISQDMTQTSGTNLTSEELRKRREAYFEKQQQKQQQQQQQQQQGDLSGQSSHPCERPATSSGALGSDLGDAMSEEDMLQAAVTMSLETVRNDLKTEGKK
Sequence of EIF3H (O15372 whole entry): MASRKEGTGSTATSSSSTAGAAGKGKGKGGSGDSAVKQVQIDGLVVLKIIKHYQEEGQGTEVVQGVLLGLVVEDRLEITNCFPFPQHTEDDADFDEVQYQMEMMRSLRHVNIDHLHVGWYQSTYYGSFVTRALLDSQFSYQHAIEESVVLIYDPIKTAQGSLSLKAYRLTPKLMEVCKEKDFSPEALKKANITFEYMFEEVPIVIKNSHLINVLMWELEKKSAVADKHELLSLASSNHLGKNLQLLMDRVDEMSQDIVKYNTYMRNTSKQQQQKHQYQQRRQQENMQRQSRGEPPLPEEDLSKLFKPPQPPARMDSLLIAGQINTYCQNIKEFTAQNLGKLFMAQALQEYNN
Sequence of EIF3F (O00303 whole entry): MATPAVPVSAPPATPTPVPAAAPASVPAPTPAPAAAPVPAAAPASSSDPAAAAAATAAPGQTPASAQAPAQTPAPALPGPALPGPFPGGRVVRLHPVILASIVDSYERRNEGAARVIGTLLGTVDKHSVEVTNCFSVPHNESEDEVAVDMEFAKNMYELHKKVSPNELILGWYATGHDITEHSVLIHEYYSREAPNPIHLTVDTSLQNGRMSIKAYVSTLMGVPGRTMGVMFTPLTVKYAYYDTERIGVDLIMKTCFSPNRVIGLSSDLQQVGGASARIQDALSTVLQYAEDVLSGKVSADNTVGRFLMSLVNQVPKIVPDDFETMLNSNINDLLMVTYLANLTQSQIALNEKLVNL

O=C(CCl)NCc1cccc(N2CCCC2=O)c1
inactive: ALG13 -0.0431 | ATXN3 -0.37 | EIF3F 0.179 | EIF3H 0.112 | FAM105A -0.0389 | OTUB1 0.122 | OTUD4 -0.18 | OTUD5 -0.358
active: BAP1 -3.09
